# The list is not random: actives were taken first. Their share in the collection is about 15%.
# ELG1 repair inh: ELG1-dependent DNA repair inhibition; HEK293T ELG1-luciferase reporter, luminescence, 16 h; DNA damage induced by 5-fluorouridine; AID 504467; Potency, µM (titrated, usually from 46.1 µM), most hits filed as inhibitors; 330,000 tested, 2.3% active; note: nearly all actives have a fitted effect of over 55% in size
#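 Reporter activity after DNA damage by 5-fluorouridine is monitored. Compound-treated cells incubate 16 hr at 37 °C, then ONE-Glo is added for 30 min before luminescence reading.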
# 12-LOX inh: ALOX12 (human) lipoxygenase inhibition | 580,000 tested, 1.1% active | Potency, µM (top dose mostly 108 µM), usual class: inhibitors | purified 12hLO, xylenol orange hydroperoxide absorbance
# Target sequence (P18054 whole entry, looked up): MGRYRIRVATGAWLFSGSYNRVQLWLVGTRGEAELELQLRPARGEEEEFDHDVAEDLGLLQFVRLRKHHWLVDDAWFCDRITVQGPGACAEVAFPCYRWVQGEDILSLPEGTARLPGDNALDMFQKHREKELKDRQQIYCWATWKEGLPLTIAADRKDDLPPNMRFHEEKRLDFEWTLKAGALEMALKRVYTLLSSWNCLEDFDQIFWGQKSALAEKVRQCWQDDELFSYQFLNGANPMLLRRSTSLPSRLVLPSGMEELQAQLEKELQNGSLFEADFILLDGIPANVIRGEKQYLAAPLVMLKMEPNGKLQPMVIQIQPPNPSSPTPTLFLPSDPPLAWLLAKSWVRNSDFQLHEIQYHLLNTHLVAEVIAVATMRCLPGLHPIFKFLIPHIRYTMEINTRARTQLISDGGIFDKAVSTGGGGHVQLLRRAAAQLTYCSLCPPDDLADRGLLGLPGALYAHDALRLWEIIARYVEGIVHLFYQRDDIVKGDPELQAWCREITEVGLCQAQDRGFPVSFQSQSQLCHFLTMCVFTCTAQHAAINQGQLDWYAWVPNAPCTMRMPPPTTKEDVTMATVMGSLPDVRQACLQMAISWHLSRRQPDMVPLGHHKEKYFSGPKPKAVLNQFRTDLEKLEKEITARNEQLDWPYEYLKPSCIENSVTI
#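 Purified human 12hLO (150 nM final) in 25 mM Hepes, 0.01% Triton X-100, pH 7.0 was preincubated 15 min at room temperature with compound. Then 40 uM arachidonic acid was added, 30 min. Hydroperoxide was read by Fe-XO absorbance ratio 573/405 nm.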
# RORg inh: inhibitors of mouse ROR gamma transcriptional activity | AID 2551 | P51450 | 310,000 tested, 5.4% active | Potency, µM (highest dose often 53.6 µM), actives largely listed as inhibitors | Drosophila S2 Gal4-RORgamma UAS-luciferase reporter, 20 h; note: nearly all actives have a fitted effect of over 60% in size
#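 A Gal4/UAS one-hybrid system in insect cells: metallothionein-promoter Gal4–ROR gamma fusion plus Photinus luciferase reporter. Copper sulfate 700 uM final, 20 hr ambient incubation, luminescent detection after 10 min with reagent.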
# Gal4-VP16 FLuc: counter-screen for ROR gamma inhibitors: Gal4-VP16 reporter. Drosophila S2 Gal4-VP16 UAS-luciferase, luminescence, 20 h. Potency, µM (highest dose often 53.6 µM), hits mostly inhibitors. 310,000 tested, 3.5% active. AID 2546;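 note: Gal4-VP16 expression switched on by copper sulfate through the metallothionein promoter; nearly all actives have a fitted effect of over 50% in size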
# TDP1 cell noCPT: qHTS for Inhibitors of human tyrosyl-DNA phosphodiesterase 1 (TDP1): qHTS in cells in absence of CPT; DT40 Tdp1-/- hTDP1 cells, no CPT, ATP luminescence, 48 h; Potency, µM (highest dose often 46.2 µM), usual class: inhibitors; 420,000 tested, 15% active; AID 686978, 2013; note: nearly all actives have a fitted effect of over 55% in size
#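 No-CPT arm: Tdp1-/-;hTDP1 DT40 cells (400/well) plus compounds, incubated ≥48 hr at 37 °C. Readout CellTiter-Glo luminescence.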
# DT40 TDP1 CPT: DT40-hTDP1 cell growth loss with CPT. chicken DT40 Tdp1-/-;hTDP1 cells + 20 nM CPT, ATP luminescence, 48 h. AID 686979. Potency, µM (top dose mostly 46.2 µM), hits mostly inhibitors. 420,000 tested, 12% active; note: nearly all actives have a fitted effect of over 55% in size
#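 Chicken DT40 Tdp1-/- cells stably complemented with human TDP1 were seeded at 400 cells/well in medium containing 20 nM camptothecin, exposed to pin-transferred compounds, and grown at 37 °C for at least 48 hr. Viability was read as ATP luminescence.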
# Numbers stand for hits; 0 = inactive; ? = inconclusive; - = no result shown; [ ] = dose if it differs, or a comment. Calls come from the whole dose curve; as a rule, active = well fitted curve in the direction sought with a large enough effect; inconclusive = small, poorly fitted or top-dose-only effect, or another doubt; inactive = no such curve, though single readings can be large; an effect the other way counts as inactive or inconclusive.
SMILES,ELG1 repair inh,12-LOX inh,RORg inh,Gal4-VP16 FLuc,TDP1 cell noCPT,DT40 TDP1 CPT
CCn1c(=O)n(CC)c2cc(N3CCCC3)c(NC(=O)c3ccccc3)cc21,?,0,0,0,9.2µM,21µM
O=C(NNc1nc2ccc(F)cc2s1)c1cccc(F)c1,?,?,4µM,?,?,12µM
Cc1noc(C)c1C(=O)N1CCC2(CC1)CN(c1ccccc1)C2,-,0,?,0,?,?
Cc1ccc(C(=O)Nc2ccon2)cc1S(=O)(=O)N1CCOCC1,0,0,11.2µM,?,0,0
O=C(N/N=C/c1cccc(Oc2ccccc2)c1)c1ccncc1,0,0,?,?,0,0
CCOC(=O)c1ccc(CNC(=O)N2CCC3(CC2)CN(c2ccccc2)C3=O)cc1,-,0,-,-,-,-
COC(=O)c1cccc(Nc2nc3ccccc3nc2C)c1,?,0,0,13µM,?,18µM
Cc1ccc(S(=O)(=O)N2CCCC2C(=O)Nc2nc3c(s2)CCCC3)cc1 (stereo not given),0,0,?,?,23µM,?
COc1ccccc1-c1cn[nH]c1-c1ccc(OCc2ccccc2)cc1O,?,0,6.31µM,?,?,0
Cc1cc(=O)[nH]c(N=N/C(=N/Nc2ccc(O)cc2)c2ccccc2)n1,0,0,0,0,6.51µM,5.8µM
CCOc1ccccc1NS(=O)(=O)c1cc(-c2cnc(C)o2)ccc1C,-,0,-,-,-,-
O=C(NC[C@H]1OC[C@@H](NCc2cnc[nH]2)[C@@H]1O)c1cccs1,-,0,-,-,-,-
O=C(O)COc1ccc(-c2nc(-c3ccccc3)c(-c3ccccc3)[nH]2)cc1,0,0,?,0,0,0
Cc1ccc(CNC(=O)Cc2c(C)c3c(O)cc(C)cc3oc2=O)cc1,-,0,-,-,-,-
Fc1cccc(Cl)c1/C=N/Nc1ccccn1,?,0,?,0,0,0
COC(=O)c1ccc(NC(=O)C2CC3CCC2C3)cc1 (stereo not given),-,0,-,-,0,0
CC(C)(C)c1ccc(C(=O)N2CCCN(c3ccc([N+](=O)[O-])cn3)CC2)cc1,?,0,0,0,18.4µM,?
CC(C)N(Cc1ccccc1)C(=O)COC(=O)c1ccc(F)cc1Cl,-,0,-,-,-,-
CCOC(=O)C1=C(CN2CCN(c3ccc(OC)cc3)CC2)NC(=O)NC1c1ccc(Cl)cc1 (stereo not given),-,?,-,-,15µM,21µM
CC(c1nc2ccccc2[nH]1)n1c(=O)c(-c2ccco2)nc2ccccc21 (stereo not given),-,13µM,-,-,18µM,13µM
Cc1ccc(C2CC(c3ccc(Cl)cc3)=NNC2=O)cc1 (stereo not given),?,0,?,14µM,?,0
COC/C=C/C1=CC2=CC(=O)C(C)(OC(=O)c3cnc4ccccc4n3)C(=O)C2=CN1c1ccc(OC)cc1 (stereo not given),-,0,-,-,?,?
O=C(NCC1CC1)c1cc2c(c(-c3cccc(-c4ccccc4F)c3)n1)[C@@H](CCO)N(C(=O)CC1CC1)C2,-,0,-,-,?,21µM
c1cncc(-c2nc(N3CCOCC3)c3ccccc3n2)c1,0,-,0,0,35µM,?
COc1ccc(CNC(=O)c2c(C)oc3c2C(=O)c2ccccc2C3=O)cc1,0,?,0,0,10µM,8.2µM
SMILES,ELG1 repair inh,12-LOX inh,RORg inh,Gal4-VP16 FLuc,TDP1 cell noCPT,DT40 TDP1 CPT
O=C(Nc1cccc([N+](=O)[O-])c1)c1cc2ccccc2cc1O,?,?,5.01µM,4.47µM,2.59µM,4.11µM
Cc1nn(CC(=O)Nc2ccccc2F)c(=O)c2c(C)n(-c3ccc(Cl)cc3)nc12,-,?,-,-,?,23µM
COc1ccc(CNC(=O)c2ccc(CS(=O)Cc3ccccc3Cl)o2)cc1 (stereo not given),-,0,-,-,18µM,?
COc1cc2c(cc1OC)C(CNC(=O)CC(C)C)N(C(=O)Nc1ccccc1)CC2 (stereo not given),-,0,-,-,-,-
O=C(NNC(=S)Nc1ccccc1)c1ccccc1[N+](=O)[O-],0,0,0,0,0,0
CC(C)C(CNC(=O)C1CCN(c2nc3ccccc3o2)CC1)N(C)C (stereo not given),-,0,-,-,-,-
O=C1CS/C(=N/N=C2CCCC2)N1,0,0,7.9µM,?,0,0

# Assay outcomes: PubChem, National Center for Advancing Translational Sciences (NCATS)
